UBC13 polyUb: human UBC13 polyubiquitination inhibition; P61088; UBC13 polyubiquitin chain formation, TR-FRET; inhibition, % at 20 µM; 0.47% of 330,000 active; AID 485273; in the data active = inhibition above about 45%, passing the limit was not always enough
Target sequence (P61088 whole entry, looked up): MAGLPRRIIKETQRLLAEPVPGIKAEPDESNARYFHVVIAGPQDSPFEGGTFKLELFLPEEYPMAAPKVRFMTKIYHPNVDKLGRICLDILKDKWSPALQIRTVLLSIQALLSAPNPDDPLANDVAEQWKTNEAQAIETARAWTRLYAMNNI
NALP1 yeast inh: inhibitors of NALP1 inflammasome in yeast | S. cerevisiae NALP1/ASC/caspase-1 growth, X-gal OD620, 72 h | inhibition, % at 10 µM | 0.61% of 280,000 active; in the data active = inhibition mostly above about 24%, no sharp cut-off; inactive = mostly below about 32%
GRIN3A LBD mod: NR3A (human) ligand-binding domain modulation. NR3A LBD differential scanning fluorimetry, Tm shift; 0% = protein alone, 100% = glycine-bound protein. 2.5% of 340,000 active. Tm shift relative to glycine control, % at 25 µM;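 active = melting temperature shift of at least 10% of the positive control shift, at one fixed dose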
dFosB act-1: enhances mouse delta FosB homodimer DNA binding; AID 493131; activation, % at 25 µM; P13346; purified delta FosB, TAMRA-CDK5 oligo fluorescence polarization; percent of positive-control signal above neutral wells; 0.99% of 340,000 active;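 active = mean activation above about 17%, with every replicate also reaching it, limit read from the data, passing the limit was not always enough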
Target sequence (P13346 whole entry, looked up): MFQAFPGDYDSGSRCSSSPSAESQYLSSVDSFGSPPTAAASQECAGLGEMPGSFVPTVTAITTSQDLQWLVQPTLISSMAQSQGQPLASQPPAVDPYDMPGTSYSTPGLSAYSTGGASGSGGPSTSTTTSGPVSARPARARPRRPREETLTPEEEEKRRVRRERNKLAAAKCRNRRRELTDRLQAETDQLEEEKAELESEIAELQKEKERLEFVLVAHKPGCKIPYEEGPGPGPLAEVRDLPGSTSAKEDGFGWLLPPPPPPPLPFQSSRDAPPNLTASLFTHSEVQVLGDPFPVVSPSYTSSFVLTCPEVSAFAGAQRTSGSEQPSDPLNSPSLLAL
CR mimetic SO: yeast age-related superoxide inhibition as caloric restriction mimetic; S. cerevisiae aged cells, superoxide DHE fluorescence; active compounds read low; superoxide response (% of plate mean), % at 10 µM; 0.18% of 330,000 active; AID 2690;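 active = superoxide response under a set limit, about three screen SD below normal, cut at about 65% in these data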;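 also: yeast aged for seven days with compound at 30 °C before DHE staining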
dFosB act-2: delta FosB (mouse) homodimer activation; shares compounds with dFosB act-1; purified delta FosB, TAMRA-CDK5 oligo fluorescence polarization; normalised: neutral wells 0, positive control 100; activation, % at 24.9 µM; 2,400 tested, under 10 active; AID 588690;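 active = highest replicate activation at or above 34% and every replicate reaching that threshold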;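 also: higher polarization means more probe DNA bound by delta FosB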
Numbers stand for hits; i = inactive; ? = inconclusive; nt = not tested or not shown. In the library only some 4.3% were active in any assay of this set; here they are far more common.

SMILES	UBC13 polyUb	NALP1 yeast inh	GRIN3A LBD mod	dFosB act-1	CR mimetic SO	dFosB act-2
C=CCn1c(C)nnc1SCC(=O)Nc1oc(C)c2c(C)n[nH]c(=O)c12	i	nt	i	i	i	nt
NC(=O)c1nsc(C(=O)N(c2ccccc2)C(C(=O)NC2CCCCC2)c2ccc(O)cc2)c1N (configuration not stated)	i	i	i	19.2	i	i
CCOc1cccc2sc(NC(=O)c3ccc(Br)s3)nc12	i	i	i	32.8	i	i
CC(C)C[C@@H](CN1CCC[C@@H]1CN1C(=O)C(=O)NC[C@@H]1Cc1ccccc1)N1C[C@H](Cc2ccccc2)N(CC2CCCCCC2)C(=O)C1=O	nt	nt	i	35	nt	i
Cc1nn(-c2ccccc2)c(C)c1/C=N/NC(=O)c1cccs1	i	i	i	i	i	nt
C[C@H](NC(=O)OCc1ccccc1)C(=O)NNC(=O)[C@H](Cc1ccccc1)NC(=O)OC(C)(C)C	i	nt	i	26.9	i	i
COc1ccc(OC)c(NC(=O)Nc2ccc3c(c2)OCO3)c1	i	i	i	i	i	nt
O=C1NC(=NCc2ccccc2)NC1(c1ccccc1)c1ccccc1	nt	nt	i	i	nt	nt
O=C1[C@H]2[C@@H](c3ccc(Cl)cc3)N3C(=O)N(c4cccc(Cl)c4)C(=O)[C@@]3(Cc3ccccc3)[C@H]2C(=O)N1C1CCCCC1	i	nt	i	i	i	nt
CC(C)c1ccc(NC(=O)CCc2ccccc2)cc1	i	i	i	i	i	nt
CCOc1ccc(CCN2C(=S)N([C@@H](CC(C)C)CN3CCCC3CN3C(=S)NC[C@@H]3Cc3ccc(O)cc3)C[C@@H]2CC(C)C)cc1 (some centres not stated)	nt	nt	12	26	nt	i
O=C(COC(=O)c1cc(=O)[nH]c2ccccc12)Nc1nc(-c2ccccc2)cs1	i	i	i	55	i	i
O=C(Cn1nc(C(=O)O)c2ccccc2c1=O)Nc1cccc(S(=O)(=O)N2CCCCC2)c1	i	nt	i	28.3	i	i
COc1ccc(/C=C/C(=O)Oc2ccc(/C=N/NC(=O)c3ccncc3)cc2)cc1	i	i	i	22.3	i	i
CCOc1ccc(-n2c(=O)c3sccc3n(Cc3ccc(C)cc3)c2=O)cc1	i	i	i	25.7	i	i
Cc1cc(C)c(NC(=O)C2CCCN2CCC(C)C)c(C)c1 (configuration not stated)	i	i	i	i	i	nt
CCOC(=O)c1c(NC(C)=O)sc2c(OC)cccc12	i	i	i	i	i	nt
Cc1cc(NC(=O)CSc2nnc(COc3cccc(C)c3C)n2C)no1	i	i	i	21.2	i	i
c1ccc(C2CC(c3ccccc3)n3c(nc4ccccc43)N2)cc1 (configuration not stated)	i	i	i	?	i	nt
COC(=O)c1sc(NC(C)=O)c(C(=O)OC)c1C	i	i	i	i	i	nt
COC(=O)c1ccc(CNC(=O)c2coc3ccccc3c2=O)cc1	i	i	i	i	i	nt
COc1cc2c(cc1OC)-c1cc3ccc4c(c3c[n+]1CC2)OCO4	i	i	i	38	i	i
O=c1[nH]c(CCl)nc2cc(-c3ccc(F)cc3)sc12	i	i	i	i	i	nt
O=C(CSCc1ccccc1)Nc1cccc(C(=O)Nc2ccccc2C(=O)O)c1	i	i	i	i	i	nt
CO/N=C/C(C#N)=C/c1cc(C(=O)c2ccc(F)cc2)cn1C	i	i	i	50	i	i
SMILES	UBC13 polyUb	NALP1 yeast inh	GRIN3A LBD mod	dFosB act-1	CR mimetic SO	dFosB act-2
COc1cccc(/C=C/C(=O)N2CCN(c3n[nH]c(=O)[nH]c3=O)CC2)c1OC	i	i	i	i	i	nt
Cc1ccc2nc(SCC(=O)Nc3ccc4sc(C)nc4c3)c(C#N)cc2c1	i	i	i	25.0	i	i
Cc1ccc(NC(=O)C2CC(=O)n3c(nc4ccccc43)N2)cc1C (configuration not stated)	i	nt	i	31.1	i	i
CC1CC(NS(=O)(=O)c2cc3c4c(c2)CCN4C(=O)CC3)CC(C)(C)C1 (configuration not stated)	i	nt	i	i	i	nt
CCC(C)C(NC(=O)c1ccccc1NC(=O)c1ccco1)C(=O)NNC(=O)c1ccc(OC)cc1 (configuration not stated)	i	i	i	i	i	nt
O=C(C[n+]1cnn(CC(=O)c2ccc(Cl)cc2Cl)c1)c1ccc([N+](=O)[O-])cc1	nt	nt	i	31.6	i	i
CCC(C)C(NC(=O)c1ccccc1NC(=O)c1ccco1)C(=O)NC1CCCCC1 (configuration not stated)	i	i	i	31	i	i
Cc1ccc(OCC(=O)Nc2ccc(NC(=O)c3ccccc3)c(C)c2)cc1	i	i	i	i	i	nt
Cc1ccc(Cn2c(CCNc3nc(-c4ccc(C)cc4)cs3)nc3cc(C(=O)NCCCO)ccc32)cc1	i	nt	i	23.4	i	i
COc1cccc(-c2noc(-c3cccnc3)n2)c1	i	i	i	i	i	nt
Cc1ccc(CSc2nnc(NC(=O)Cn3cnc4ccccc4c3=O)s2)cc1	i	i	i	31	i	i
COc1ccc(C(=O)NNC(=O)C(NC(=O)c2ccccc2NC(=O)c2ccco2)C(C)C)cc1 (configuration not stated)	i	i	i	32	i	i
N#CC(C#N)=C1SC(=Nc2ccccc2)C(=Nc2ccccc2)N1c1ccccc1	nt	nt	i	i	nt	nt
CN(C)C(=O)CCc1ccc2c3c([nH]c2c1)[C@]1(C)[C@@H](C(=O)N2CCOCC2)C[C@H](CC(=O)NCc2cccc(C(F)(F)F)c2)C(=O)N1CC3	nt	nt	i	i	i	nt
COc1ccccc1N1C(=O)c2ccccc2NC1c1ccncc1 (configuration not stated)	i	i	i	i	i	nt
Cc1cc(F)ccc1S(=O)(=O)N1CCCOC1CNC(=O)C(=O)NCc1ccc2c(c1)OCO2 (configuration not stated)	i	i	i	i	i	nt
Cc1ccccc1Nc1nc2ccccc2s1	i	i	i	i	i	nt
CCOc1ccc(NCc2nnc(SCc3ccc(Cl)cc3)n2-c2ccccc2)cc1	i	i	i	i	i	nt
O=C(N/N=C/c1ccncc1)c1ccc(NC(=O)c2cccc(Cl)c2)cc1	i	i	21.6	39.3	i	i
Cc1cc(C)c(NC(=O)CSc2nc3ncc(Br)cc3[nH]2)c(C)c1	i	i	i	30.4	i	i
O=C(CSc1nc(C2CC2)nc2ccccc12)Nc1ccccc1N1CCOCC1	i	i	i	i	i	nt
COc1ccc(Cn2c(=O)[nH]c3cc(C(=O)NCc4ccc5c(c4)OCO5)ccc3c2=O)cc1	i	nt	i	i	i	nt
COC(=O)c1ccc2c(=O)n(Cc3ccco3)c(SCC(=O)Nc3ccccc3Cl)nc2c1	i	i	i	i	i	nt
Cc1ccc(Cn2c(=O)n(CCC(=O)NCc3ccc4c(c3)OCO4)c(=O)c3ccccc32)cc1	i	i	i	28.3	i	i

Screens deposited in PubChem BioAssay by several laboratories.
